The values below come from PubChem BioAssay AID2116 (The Scripps Research Institute Molecular Screening Center, 2009).

This test has as its target Mucolipin-3 (Homo sapiens) (UniProt Q8TDD5). The test is described as follows: TRPML3 and TRPML2 channel agonists, cell-based, patch clamp, Fura-2 profiling panel (AID 2116). Particulars: HEK293 cells expressing TRPML3-YFP, TRPML3 Fura-2 Imaging; Fura-2 340/380 ratio change, at 10 µM, stronger effect = higher value.

Calls of active or inactive are those of the source. How the calls were made is not given here.

Mucolipin-3 (Homo sapiens), sequence (Q8TDD5 whole entry, looked up): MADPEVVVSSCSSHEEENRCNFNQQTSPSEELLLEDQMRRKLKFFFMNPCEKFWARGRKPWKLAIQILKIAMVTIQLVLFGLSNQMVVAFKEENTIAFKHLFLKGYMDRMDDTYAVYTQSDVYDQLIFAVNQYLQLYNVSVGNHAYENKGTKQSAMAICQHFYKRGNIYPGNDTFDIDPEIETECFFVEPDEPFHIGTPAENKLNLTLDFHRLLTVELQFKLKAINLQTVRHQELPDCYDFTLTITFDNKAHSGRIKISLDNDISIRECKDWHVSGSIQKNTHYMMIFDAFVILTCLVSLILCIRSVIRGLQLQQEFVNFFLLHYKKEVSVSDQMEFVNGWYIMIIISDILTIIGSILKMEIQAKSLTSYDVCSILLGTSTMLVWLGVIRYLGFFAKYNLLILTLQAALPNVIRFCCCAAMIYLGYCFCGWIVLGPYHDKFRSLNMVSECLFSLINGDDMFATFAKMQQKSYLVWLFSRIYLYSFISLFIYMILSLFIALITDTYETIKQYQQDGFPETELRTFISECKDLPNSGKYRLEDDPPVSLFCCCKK

As to `O=S(=O)(Nc1ccccc1N1CCCCC1)c1ccc(Cl)s1`, the delta F ratio was determined as 1 and the outcome was “active; no effect on six other TRP channels”.
For `Cc1ccc(S(=O)(=O)Nc2ccccc2-c2ccccc2)cc1`, the delta F ratio turned out to be 0.51 and the outcome was “active; no effect on six other TRP channels”.
Turning to `O=S(=O)(NC1CCCCC1N1CCOCC1)c1ccc(Cl)cc1` (stereo not given), the delta F ratio is 1.38 and the outcome was “active; no effect on six other TRP channels”.
The corresponding values for `O=S(=O)(Nc1ccccc1N1CCOCC1)c1ccc(Cl)s1` are 0.93 and “active; no effect on six other TRP channels”.
For `Cc1ccc(N2CCN(S(=O)(=O)N3CCCCC3)CC2)c(C)c1` the same measures were 0.99 and “active; no effect on six other TRP channels”.
